This is an account of results in PMC5700166.

Numbering of substitutions follows the chain as printed.

What all share (experiment): protein-binding microarray (PBM); PBM: ~300 nM protein, 6 mM HEPES pH 7.8, 80 mM KCl, 0.5 mM EDTA, 0.5 mM EGTA, 6% glycerol, 35 ng/ul poly-dIdC, 1% milk, 1 h, room temperature; Ap Aiptasia and Nv Nematostella (sea anemones) / Co Capsaspora / Aq Amphimedon (sponge) / Dm Drosophila / Hu human; RHD is the Rel homology domain; high values mean tight binding
What all share (conditions): dsDNA, one strand shown

One experiment deals with T1, GST-Ap-NF-kB RHD (Exaiptasia pallida (Aiptasia), UniProt A0A913YAJ5 2-422).
T1 sequence: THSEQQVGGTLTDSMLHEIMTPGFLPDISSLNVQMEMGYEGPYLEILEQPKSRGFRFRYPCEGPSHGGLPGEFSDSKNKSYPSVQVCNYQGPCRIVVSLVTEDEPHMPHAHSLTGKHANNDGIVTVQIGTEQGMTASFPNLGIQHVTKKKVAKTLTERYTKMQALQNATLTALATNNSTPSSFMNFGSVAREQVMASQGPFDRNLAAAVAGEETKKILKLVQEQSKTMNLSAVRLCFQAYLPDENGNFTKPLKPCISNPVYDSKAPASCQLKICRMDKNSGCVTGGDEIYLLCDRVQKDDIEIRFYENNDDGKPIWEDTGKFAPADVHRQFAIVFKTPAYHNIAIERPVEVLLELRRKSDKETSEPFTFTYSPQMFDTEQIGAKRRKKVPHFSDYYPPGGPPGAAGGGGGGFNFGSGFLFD

For experiment [1], the target named is T2, GST-Nv-NF-kB (Cys allele) (Nematostella vectensis, UniProt E5G601 2-411).
T2 sequence: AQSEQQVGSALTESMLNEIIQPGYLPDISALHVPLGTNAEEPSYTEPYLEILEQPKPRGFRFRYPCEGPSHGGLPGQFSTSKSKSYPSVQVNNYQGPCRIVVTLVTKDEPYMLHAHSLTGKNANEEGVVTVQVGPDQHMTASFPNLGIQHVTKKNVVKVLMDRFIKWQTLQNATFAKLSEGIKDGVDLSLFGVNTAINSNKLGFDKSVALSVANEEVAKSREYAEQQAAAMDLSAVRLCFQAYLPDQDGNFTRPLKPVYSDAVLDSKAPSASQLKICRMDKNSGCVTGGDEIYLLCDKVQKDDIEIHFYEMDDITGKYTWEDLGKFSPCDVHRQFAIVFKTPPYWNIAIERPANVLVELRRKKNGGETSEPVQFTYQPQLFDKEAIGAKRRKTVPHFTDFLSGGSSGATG

Experiment [2] concerns the target T3, GST-Nv-NF-kB (Ser allele) (Nematostella vectensis, UniProt A7UNT2 2-411).
T3 sequence: T2 sequence with Q21R, C66S, S207N, E215Q, V217A, E225K, A268E, D399E

The target in a further experiment is T4, GST-Co-NF-kB (Capsaspora owczarzaki, UniProt F1ARL5 200-546).
T4 sequence: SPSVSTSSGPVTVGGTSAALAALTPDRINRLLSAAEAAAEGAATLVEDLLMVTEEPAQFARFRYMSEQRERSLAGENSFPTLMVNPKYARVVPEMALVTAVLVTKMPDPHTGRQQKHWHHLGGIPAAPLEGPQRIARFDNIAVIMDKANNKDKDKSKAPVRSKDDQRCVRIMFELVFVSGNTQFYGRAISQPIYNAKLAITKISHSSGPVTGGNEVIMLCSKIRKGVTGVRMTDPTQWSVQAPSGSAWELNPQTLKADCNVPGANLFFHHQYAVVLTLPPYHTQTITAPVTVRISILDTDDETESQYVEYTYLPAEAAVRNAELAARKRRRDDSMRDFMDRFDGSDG

The next experiment addresses T5, GST-Dm-Relish (Drosophila melanogaster, UniProt Q94527 99-473).
T5 sequence: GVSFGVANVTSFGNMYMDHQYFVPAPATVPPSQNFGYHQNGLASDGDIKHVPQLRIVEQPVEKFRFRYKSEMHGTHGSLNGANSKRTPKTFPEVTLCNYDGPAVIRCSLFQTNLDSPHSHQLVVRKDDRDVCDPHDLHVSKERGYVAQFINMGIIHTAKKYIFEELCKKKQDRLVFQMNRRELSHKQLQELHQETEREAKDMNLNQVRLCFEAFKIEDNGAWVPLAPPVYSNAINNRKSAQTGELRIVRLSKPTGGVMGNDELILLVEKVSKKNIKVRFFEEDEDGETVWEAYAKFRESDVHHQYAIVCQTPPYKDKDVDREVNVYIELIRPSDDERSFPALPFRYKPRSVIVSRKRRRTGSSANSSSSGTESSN

A further experiment concerns the target T6, GST-Aq-NF-kB (Amphimedon queenslandica, UniProt A9Y5G7 2-389).
T6 sequence: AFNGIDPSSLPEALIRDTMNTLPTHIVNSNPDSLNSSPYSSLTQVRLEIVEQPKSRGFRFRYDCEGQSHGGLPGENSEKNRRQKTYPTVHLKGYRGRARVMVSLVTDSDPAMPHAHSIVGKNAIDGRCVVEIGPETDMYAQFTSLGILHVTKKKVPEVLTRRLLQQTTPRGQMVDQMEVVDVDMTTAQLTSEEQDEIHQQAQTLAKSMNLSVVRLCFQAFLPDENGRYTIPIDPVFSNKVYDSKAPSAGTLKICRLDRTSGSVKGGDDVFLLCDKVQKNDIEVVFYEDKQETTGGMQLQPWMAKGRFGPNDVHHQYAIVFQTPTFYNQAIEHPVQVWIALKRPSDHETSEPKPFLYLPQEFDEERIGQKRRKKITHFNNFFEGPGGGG

For the next experiment, the target named is GST-Hu-p50 (Homo sapiens, UniProt P19838 7-356).
Chain of GST-Hu-p50 (P19838 7-356): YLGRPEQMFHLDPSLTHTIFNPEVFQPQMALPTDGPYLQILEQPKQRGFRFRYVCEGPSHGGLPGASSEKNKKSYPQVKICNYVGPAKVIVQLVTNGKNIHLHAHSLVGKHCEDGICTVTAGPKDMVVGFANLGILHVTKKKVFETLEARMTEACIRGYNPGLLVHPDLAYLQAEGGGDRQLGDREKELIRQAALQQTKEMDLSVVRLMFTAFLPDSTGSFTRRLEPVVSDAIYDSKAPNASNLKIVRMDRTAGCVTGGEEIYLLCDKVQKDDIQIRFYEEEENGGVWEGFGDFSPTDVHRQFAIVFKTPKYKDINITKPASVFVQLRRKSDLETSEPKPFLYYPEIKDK

With “CCGATTAACATCACAACTTTCCCTGATGTTAATCGGGTCTTGATTCGCTTGACGCTGCTG”, the binding signal was 3.73 z-score in the experiment with GST-Ap-NF-kB RHD; 5.95 z-score in experiment [1]; 6.13 z-score in experiment [2]; 4.34 z-score with GST-Co-NF-kB; 2.04 z-score in the experiment with GST-Dm-Relish; 5.94 z-score in the experiment with GST-Aq-NF-kB. In the experiment with GST-Hu-p50, this sequence displayed a binding signal of 4.21 z-score.

Consider “CCGATTAACATCAGGGGGGTGCATGATGTTAATCGGGTCTTGATTCGCTTGACGCTGCTG”, for which the binding signal in the experiment with GST-Ap-NF-kB RHD turned out to be 4.21 z-score; in experiment [1], 2.54 z-score; in experiment [2], 3.71 z-score; in the experiment with GST-Co-NF-kB, 3.47 z-score; in the experiment with GST-Dm-Relish it was 4.16 z-score; in the experiment with GST-Aq-NF-kB, 3.59 z-score. In addition, the binding signal with GST-Hu-p50 is 3.86 z-score.

With “CCGATTAACATCACTGTTTCCCCTGATGTTAATCGGGTCTTGATTCGCTTGACGCTGCTG”, the binding signal in the experiment with GST-Ap-NF-kB RHD turned out to be 5.28 z-score; in experiment [1] it was 7.06 z-score; in experiment [2], 9.29 z-score; in the experiment with GST-Co-NF-kB it was 7.92 z-score; with GST-Dm-Relish it was 2.5 z-score; with GST-Aq-NF-kB, 4.25 z-score. In the experiment with GST-Hu-p50, this sequence yielded a binding signal of 4.88 z-score.

Consider “CCGATTAACATCAAAGTCCCCCCTGATGTTAATCGGGTCTTGATTCGCTTGACGCTGCTG”, for which the binding signal in the experiment with GST-Ap-NF-kB RHD came to 7.56 z-score; in experiment [1] it was 6.37 z-score; in experiment [2], 5.95 z-score; with GST-Co-NF-kB it was 9.05 z-score; in the experiment with GST-Dm-Relish, 7.85 z-score; with GST-Aq-NF-kB it was 6.3 z-score. For the same sequence, in the experiment with GST-Hu-p50, the binding signal is 5.64 z-score.

With “CCGATTAACATCAGAAAGTCCCCTGATGTTAATCGGGTCTTGATTCGCTTGACGCTGCTG”, the binding signal in the experiment with GST-Ap-NF-kB RHD stood at 8.98 z-score; in experiment [1] it was 9.38 z-score; in experiment [2], 8.58 z-score; in the experiment with GST-Co-NF-kB, 3.84 z-score; in the experiment with GST-Dm-Relish, 9.11 z-score; with GST-Aq-NF-kB it was 7.8 z-score. For the same sequence, in the experiment with GST-Hu-p50, the binding signal was determined as 7.42 z-score.

Consider “CCGATTAACATCAAAATTCCCCGTGATGTTAATCGGGTCTTGATTCGCTTGACGCTGCTG”, for which the binding signal with GST-Ap-NF-kB RHD is 9.41 z-score; in experiment [1] it was 11.3 z-score; in experiment [2] it was 11.6 z-score; in the experiment with GST-Co-NF-kB it was 10.6 z-score; with GST-Dm-Relish, 8.96 z-score; with GST-Aq-NF-kB, 8.42 z-score. In the experiment with GST-Hu-p50, this sequence had a binding signal of 7.28 z-score.

As for “CCGATTAACATCAGATACTCCCCTGATGTTAATCGGGTCTTGATTCGCTTGACGCTGCTG”, the binding signal with GST-Ap-NF-kB RHD worked out at 5.47 z-score; in experiment [1], 4.28 z-score; in experiment [2] it was 4.21 z-score; in the experiment with GST-Co-NF-kB, 4.31 z-score; in the experiment with GST-Dm-Relish it was 1.86 z-score; with GST-Aq-NF-kB, 4.46 z-score. This sequence had a binding signal with GST-Hu-p50 of 3.57 z-score.

As for “CCGATTAACATCAATAATTTCCCTGATGTTAATCGGGTCTTGATTCGCTTGACGCTGCTG”, the binding signal in the experiment with GST-Ap-NF-kB RHD amounted to 4.38 z-score; in experiment [1] it was 6.39 z-score; in experiment [2], 7.05 z-score; in the experiment with GST-Co-NF-kB it was 4.82 z-score; with GST-Dm-Relish, 3.45 z-score; in the experiment with GST-Aq-NF-kB, 5.17 z-score. In the experiment with GST-Hu-p50, this sequence yielded a binding signal of 5 z-score.

In the case of “CCGATTAACATCAGGGCGCCCCCTGATGTTAATCGGGTCTTGATTCGCTTGACGCTGCTG”, the binding signal came to 6.07 z-score with GST-Ap-NF-kB RHD; 4.59 z-score in experiment [1]; 3.38 z-score in experiment [2]; 1.95 z-score with GST-Co-NF-kB; 5.55 z-score with GST-Dm-Relish; 7.98 z-score in the experiment with GST-Aq-NF-kB. Moreover, in the experiment with GST-Hu-p50, the binding signal is 4.97 z-score.

Consider “CCGATTAACATCAAAATCTCCCCTGATGTTAATCGGGTCTTGATTCGCTTGACGCTGCTG”, for which the binding signal in the experiment with GST-Ap-NF-kB RHD worked out at 8.53 z-score; in experiment [1], 7.57 z-score; in experiment [2] it was 8.79 z-score; with GST-Co-NF-kB, 7.3 z-score; in the experiment with GST-Dm-Relish, 4.44 z-score; in the experiment with GST-Aq-NF-kB, 6.41 z-score. In the experiment with GST-Hu-p50, this sequence came in with a binding signal of 5.85 z-score.

Take “CCGATTAACATCAAAAAGTCCCTTGATGTTAATCGGGTCTTGATTCGCTTGACGCTGCTG”: the binding signal worked out at 7.48 z-score in the experiment with GST-Ap-NF-kB RHD; 10.3 z-score in experiment [1]; 9.76 z-score in experiment [2]; 1.63 z-score with GST-Co-NF-kB; 8.86 z-score with GST-Dm-Relish; 8.25 z-score with GST-Aq-NF-kB. In addition, the binding signal with GST-Hu-p50 stood at 6.97 z-score.
